Inconclusive results are not listed. Active and inactive are the calls of the source. Calls come from the whole dose curve; as a rule, active = well fitted curve in the direction sought with a large enough effect; inconclusive = small, poorly fitted or top-dose-only effect, or another doubt; inactive = no such curve, though single readings can be large; an effect the other way counts as inactive or inconclusive. Positions of bridges follow the written chain, without caps; N, C: chain ends. Non-standard residues stand in square brackets, D forms with d. Residues, ends and D or L forms follow the SMILES beside them. ξ: configuration not given here. *: point of attachment. Octanoyl(6-Me) = CCC(C)CCCCC(=O)*; ξThr(3R) = C[C@@H](O)C(N)C(=O)O; dDab = NCC[C@@H](N)C(=O)O; Dab = NCC[C@H](N)C(=O)O

The nature of assay [1]: qHTS of pediatric cancer cell lines to identify multiple opportunities for drug repurposing: Primary screen for BT-37 cells (AID 1347094). The procedure, abridged: (§1)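 Following a 5-hour attachment period, cells at 500-1,000/well received compounds and were cultured for 48 hours. CellTiter-Glo was added and luminescence read to estimate viable, metabolically active cells.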

The nature of assay [2]: qHTS of pediatric cancer cell lines to identify multiple opportunities for drug repurposing: Primary screen for U-2 OS cells (AID 1347096). Note: nearly all actives have a fitted effect of over 50% in size. The procedure, abridged:
(§2)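 Cells (500-1,000/well) in growth media were settled 5 h at 37 degrees C, then given compounds for 48 h. Viability was read as CellTiter-Glo luminescence. Primary runs used MIPE at 11 points (0.78 nM-46 µM) and NPC at 8 points (0.59 nM-46 µM); follow-ups used 11 points.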

The nature of assay [3]: qHTS of pediatric cancer cell lines to identify multiple opportunities for drug repurposing: Primary screen for Saos-2 cells (AID 1347097). Note: nearly all actives have a fitted effect of over 40% in size. The procedure, abridged:
as §1
A general note: Quantitative high-throughput screening tests each substance at several concentrations.

Assay [4] can be described thus: qHTS of pediatric cancer cell lines to identify multiple opportunities for drug repurposing: Primary screen for SK-N-SH cells (AID 1347098). Note: nearly all actives have a fitted effect of over 65% in size. The method, boiled down:
(§3)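 Cells (500-1,000/well) rested 5 h, then received compounds for 48 h; metabolically active cells were measured by CellTiter-Glo luminescence. Final concentrations spanned up to 46 µM (MIPE, 11-point) or 0.59 nM-46 µM (NPC, 8-point) in primary screens, 11-point in follow-ups.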

Assay [5] in a line: qHTS of pediatric cancer cell lines to identify multiple opportunities for drug repurposing: Primary screen for BT-12 cells (AID 1347101). Note: nearly all actives have a fitted effect of over 25% in size. The method, boiled down: as §3
Assay [6] can be described thus: qHTS of pediatric cancer cell lines to identify multiple opportunities for drug repurposing: Primary screen for OHS-50 cells (AID 1347103). Note: nearly all actives have a fitted effect of over 40% in size. The method, boiled down:
as §3

Assay [7] is described as follows: qHTS of pediatric cancer cell lines to identify multiple opportunities for drug repurposing: Primary screen for RD cells (AID 1347104). Note: nearly all actives have a fitted effect of over 55% in size. The procedure, abridged:
as §1

Assay [8] in a line: qHTS of pediatric cancer cell lines to identify multiple opportunities for drug repurposing: Primary screen for MG 63 (6-TG R) cells (AID 1347105). Note: nearly all actives have a fitted effect of over 50% in size. The procedure, abridged:
as §1

The nature of assay [9]: qHTS of pediatric cancer cell lines to identify multiple opportunities for drug repurposing: Primary screen for Rh30 cells (AID 1347107). Note: nearly all actives have a fitted effect of over 75% in size. The procedure, abridged:
as §2

Assay [10] in a line: qHTS of pediatric cancer cell lines to identify multiple opportunities for drug repurposing: Primary screen for Rh41 cells (AID 1347108). Note: nearly all actives have a fitted effect of over 70% in size. The procedure, abridged:
as §1

Assay [11] can be described thus: qHTS of pediatric cancer cell lines to identify multiple opportunities for drug repurposing: Confirmatory screen for NB1643 cells (AID 1347109). Note: nearly all actives have a fitted effect of over 45% in size. The procedure, abridged: as §2
The nature of assay [12]: qHTS of pediatric cancer cell lines to identify multiple opportunities for drug repurposing: Confirmatory screen for A673 cells (AID 1347110).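 Note: cells exposed to compound for 48 h before the viability read; nearly all actives have a fitted effect of over 65% in size.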 The method, boiled down:
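qHTS titration format: primary MIPE 0.78 nM-46 µM (11 pts), NPC 0.59 nM-46 µM; confirmation 11 pts. 48 h, CTG luminescence.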

The nature of assay [13]: qHTS of pediatric cancer cell lines to identify multiple opportunities for drug repurposing: Confirmatory screen for SK-N-MC cells (AID 1347111).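 Note: cells exposed to compound for 48 h before the readout; nearly all actives have a fitted effect of over 70% in size.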 The method, boiled down: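 Metabolically active cells were quantified by ATP-dependent luminescence (CellTiter-Glo, 15 min at room temperature) following 48 h treatment. Cells had been plated at 500-1,000 per well and settled for 5 h beforehand.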

Assay [14] in a line: qHTS of pediatric cancer cell lines to identify multiple opportunities for drug repurposing: Confirmatory screen for BT-12 cells (AID 1347112). Note: nearly all actives have a fitted effect of over 55% in size. The procedure, abridged:
as §2

Assay [15] is described as follows: qHTS of pediatric cancer cell lines to identify multiple opportunities for drug repurposing: Confirmatory screen for LAN-5 cells (AID 1347113). Note: nearly all actives have a fitted effect of over 65% in size. The procedure, abridged: as §2
Assay [16] in a line: qHTS of pediatric cancer cell lines to identify multiple opportunities for drug repurposing: Primary screen for LAN-5 cells (AID 1347100). The procedure, abridged: as §2
Assay [17] is described as follows: qHTS of pediatric cancer cell lines to identify multiple opportunities for drug repurposing: Primary screen for Rh18 cells (AID 1347102). Note: nearly all actives have a fitted effect of over 65% in size. The method, boiled down:
as §2

Assay [18] in a line: qHTS of pediatric cancer cell lines to identify multiple opportunities for drug repurposing: Primary screen for control Hh wild type fibroblast cells (AID 1347106). Note: nearly all actives have a fitted effect of over 55% in size. The method, boiled down:
as §2

Assay [19] in a line: qHTS of pediatric cancer cell lines to identify multiple opportunities for drug repurposing: Primary screen for NB1643 cells (AID 1347099). Note: nearly all actives have a fitted effect of over 50% in size. The method, boiled down: as §1
Assay [20] is described as follows: qHTS of pediatric cancer cell lines to identify multiple opportunities for drug repurposing: Primary screen for NB-EBc1 cells (AID 1347095). The procedure, abridged: as §1
Potency is the fitted concentration of half-maximal effect.

As for `COc1cccc2c1C(=O)c1c(O)c3c(c(O)c1C2=O)C[C@@](O)(C(C)=O)C[C@H]3O[C@H]1C[C@H](N)[C@H](O)[C@H](C)O1`, the Potency in [1] was 0.0273 µM (active); in [2], 0.118 µM (active); in assay [3] it was 0.264 µM (active); in assay [4], 0.121 µM (active); in assay [5] it was 0.0769 µM (active); in assay [6], 0.344 µM (active). Besides, the Potency in assay [7] is 0.0743 µM (active); in assay [8] it was 372 nM (active); in assay [10], 46.9 nM (active); in assay [11], 0.165 µM (active); in assay [12], 0.414 µM (active); in assay [13] it was 0.165 µM (active). Besides, the values for the Potency in assay [14] and in [15] were 1.31 µM (active) and 0.185 µM (active), respectively. Also, the Potency result in assay [9] was “inactive”.

`CC1(C)O[C@@H]2C[C@H]3[C@@H]4CCC5=CC(=O)C=C[C@]5(C)[C@@H]4[C@@H](O)C[C@]3(C)[C@]2(C(=O)CO)O1`: the Potency result in assay [1], in [2], in [4], in [16], in assay [5] and in [17] was “inactive” in each case. Besides, the Potency result in [6], in [8], in [18], in assay [9], in assay [10] and in assay [11] was “inactive” throughout. Also, the Potency entry in assay [12], in [13], in [14] and in assay [15] was “inactive” each time.

As for `NC1=N[C@H]2[C@H](CS[C@H]2CCCCC(=O)O)N1`, the Potency entry in [1], in [2], in [3], in [19], in assay [16] and in assay [5] was “inactive” each time. The Potency result in assay [17], in assay [6], in assay [8], in assay [18] and in [10] was “inactive” in each case.

With `Cc1cnc(Nc2ccc(CN3CCOCC3)cc2)nc1Nc1cccc(S(=O)(=O)NC(C)(C)C)c1`, the Potency in assay [20] is 2.64 µM (active); in assay [2], 7.43 µM (active); in [3], 3.72 µM (active); in assay [4], 3.04 µM (active); in [19], 3.72 µM (active); in [16] it was 1.32 µM (active). For the same compound, the Potency in [5] was 9.68 µM (active); in [17], 3.72 µM (active); in assay [6], 2.17 µM (active); in [7] it was 6.62 µM (active); in assay [8], 3720 nM (active); in assay [18], 11.8 µM (active). In addition, the Potency is 6.62 µM (active) in [9]; 3320 nM (active) in assay [10]; 5.85 µM (active) in assay [11]; 13.1 µM (active) in assay [12]; 5.22 µM (active) in assay [13]; 14.7 µM (active) in assay [15].

Take `Cc1cncc2cccc(S(=O)(=O)N3CCCN(C(=O)CN)C[C@@H]3C)c12`: the Potency entry in assay [1], in assay [2], in [19], in assay [6], in assay [7] and in assay [8] was “inactive” in each case. Further, in assay [18], the Potency result was “inactive”. Further, the figures for the Potency in assay [3] and in [16] were 2.35 µM (active) and 1.48 µM (active), respectively.

Take `N#CC(=C(O)c1ccc(Cl)cc1Cl)c1nc2cc(Cl)ccc2c(=O)[nH]1`: the Potency result in assay [1], in assay [2], in [4], in assay [16], in assay [5] and in assay [6] was “inactive” throughout. Moreover, the Potency result in assay [8], in assay [18], in assay [9] and in [10] was “inactive” each time. In addition, the Potency in assay [19] is 20.9 µM (active).

Turning to `CCOC(=O)[C@@H](N)Cc1ccc(-c2cc(O[C@H](c3ccc(Cl)cc3-n3ccc(C)n3)C(F)(F)F)nc(N)n2)cc1`, the Potency in [1] was 27.3 µM (active); in assay [3], 18.7 µM (active); in [5] it was 30.6 µM (active); in assay [17], 23.5 µM (active); in assay [6], 24.3 µM (active); in assay [13] it was 32.9 µM (active). Also, the Potency in [15] is 23.3 µM (active). For the same compound, the Potency result in assay [4] and in assay [18] was “inactive” throughout.

Turning to `C[N+](C)([O-])CCNc1ccc(NCC[N+](C)(C)[O-])c2c1C(=O)c1c(O)ccc(O)c1C2=O`, the Potency result in [1], in [2], in [3], in assay [5], in assay [6] and in assay [8] was “inactive” throughout. In addition, the Potency entry in assay [18] and in assay [14] was “inactive” each time.

As to `CC(C=CC=C(C)C=CC1=C(C)CCCC1(C)C)=CC=CC=C(C)C=CC=C(C)C=CC1=C(C)CCCC1(C)C`, the Potency result in assay [1], in [2] and in assay [18] was “inactive” each time.

`Oc1cc2c(cc1O)C1c3ccc(O)c(O)c3OCC1(O)C2` (stereo not drawn): the Potency result in assay [1], in assay [2], in assay [3], in [4], in assay [19] and in [16] was “inactive” throughout. In addition, the Potency result in assay [5], in assay [17], in [7], in assay [8], in assay [18] and in [9] was “inactive” in each case. Also, the Potency entry in assay [10] is “inactive”.

In the case of `COc1cc(C[C@@H](CO)[C@H](CO)Cc2ccc(O)c(OC)c2)ccc1O`, the Potency in assay [1] was 3.85 µM (active); in assay [3] it was 5.9 µM (active); in assay [4], 1.71 µM (active); in assay [19] it was 0.59 µM (active); in assay [16] it was 2.35 µM (active); in [5] it was 10.9 µM (active). In addition, the Potency in assay [17] is 4.18 µM (active); in [6], 9.68 µM (active); in [7] it was 0.526 µM (active); in assay [8] it was 935 nM (active); in assay [18] it was 0.418 µM (active); in assay [9], 0.469 µM (active). For the same compound, the Potency is 935 nM (active) in [10] and 8.27 µM (active) in assay [13]. The Potency entry in [11] and in assay [14] was “inactive” in each case.

In the case of `CN(C)CCN1C(=O)c2cccc3cc(N)cc(c23)C1=O`, the Potency in [1] was 6.85 µM (active); in [20], 1.87 µM (active); in assay [19], 18.7 µM (active); in [5], 21.7 µM (active); in assay [6], 24.3 µM (active); in assay [7], 18.7 µM (active). In addition, in [10], the Potency was 23500 nM (active).

As to `CCC(C)CCCCC(=O)N[C@@H](CCN)C(=O)NC(C(=O)N[C@H](CCN)C(=O)N[C@@H]1CCNC(=O)C([C@@H](C)O)NC(=O)[C@@H](CCN)NC(=O)[C@@H](CCN)NC(=O)[C@@H](CC(C)C)NC(=O)[C@H](Cc2ccccc2)NC(=O)[C@H](CCN)NC1=O)[C@@H](C)O` (stereo partly drawn) ({Octanoyl(6-Me)}-[Dab][ξThr(3R)][dDab][dDab][Dab]F[dL][dDab][dDab][ξThr(3R)]; lactam 4-C), the Potency entry in assay [1], in [2], in [3], in assay [4], in [19] and in assay [5] was “inactive” in each case. The Potency result in assay [17], in [6], in assay [8], in [18], in assay [9] and in assay [10] was “inactive” each time.

The values are drawn from PubChem BioAssay (NCATS).
